Data from PubChem BioAssay AID623888 (Vanderbilt Specialized Chemistry Center, 2012).

Target: Metabotropic glutamate receptor 3 (Rattus norvegicus) (UniProt P31422)
Experiment: PubChem AID 623888
Conditions: HEK/GIRK rat mGlu3, thallium flux fluorescence, Schild, at 10 µM; % glutamate max: glutamate max response with compound, stronger effect = lower value; glutamate EC50 fold shift: stronger effect = higher value

Sequence of Metabotropic glutamate receptor 3 (Rattus norvegicus) (P31422 whole entry, looked up): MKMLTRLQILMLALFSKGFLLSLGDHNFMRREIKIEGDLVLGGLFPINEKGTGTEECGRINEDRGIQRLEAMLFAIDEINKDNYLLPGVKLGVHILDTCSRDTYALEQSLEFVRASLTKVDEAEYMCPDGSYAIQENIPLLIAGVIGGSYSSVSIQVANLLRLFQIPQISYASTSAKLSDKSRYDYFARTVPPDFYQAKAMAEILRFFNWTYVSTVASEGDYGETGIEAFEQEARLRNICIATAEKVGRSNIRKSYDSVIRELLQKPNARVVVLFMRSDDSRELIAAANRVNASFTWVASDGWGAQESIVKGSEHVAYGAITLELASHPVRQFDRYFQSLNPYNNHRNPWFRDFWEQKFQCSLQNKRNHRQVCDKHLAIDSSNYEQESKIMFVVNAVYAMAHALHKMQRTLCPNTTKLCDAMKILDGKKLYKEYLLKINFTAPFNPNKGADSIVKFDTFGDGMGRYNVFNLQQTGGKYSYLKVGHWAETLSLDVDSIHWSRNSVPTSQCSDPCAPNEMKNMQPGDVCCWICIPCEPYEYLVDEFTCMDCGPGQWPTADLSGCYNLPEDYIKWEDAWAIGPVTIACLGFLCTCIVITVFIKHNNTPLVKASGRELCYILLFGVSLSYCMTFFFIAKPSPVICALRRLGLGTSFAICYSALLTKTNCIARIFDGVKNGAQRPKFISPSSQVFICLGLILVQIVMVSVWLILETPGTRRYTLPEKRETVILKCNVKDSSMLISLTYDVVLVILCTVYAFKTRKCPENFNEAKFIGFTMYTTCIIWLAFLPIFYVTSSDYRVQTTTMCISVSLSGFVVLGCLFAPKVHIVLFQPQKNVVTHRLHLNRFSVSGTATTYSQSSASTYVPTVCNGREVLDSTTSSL

## COc1ccc(C#Cc2ccc(C(=O)N3CCC[C@@H](CO)C3)cc2)cc1
  % glutamate max: 24.5%
  glutamate EC50 fold shift: 8.96
